# Test results as given in PubChem BioAssay (NCI).
# Values joined by “and” are separate entries in the source; they are usually repeats but may differ in a detail not shown here. Equal entries are not always repeated. The panel holds about 83,000 compounds, 20% with a hit somewhere; the sample as a whole holds those more often.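 Values shown are percent growth following 48 h exposure of cells in 96-well plates to a single concentration of compound; below 10 was considered active.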 Active and inactive are the calls of the source.
# How the values were obtained:
# Test in all cases: NCI-60 one-dose screen, 48 h (100 = growth as untreated, 0 = no growth, -100 = all killed)
# HOP-62 NSCLC = details: 10 µM unless noted
# NCI-H460 lung = details: 10 µM unless noted
# HOP-92 NSCLC = details: 10 µM unless noted
# NCI-H522 lung = details: 10 µM unless noted
# A549/ATCC NSCLC = details: 10 µM unless noted
# 786-0 renal = details: 10 µM unless noted
# DU-145 prostate = details: 10 µM unless noted
# K-562 leukemia = details: 10 µM unless noted
# MALME-3M melanoma = details: 10 µM unless noted
# MDA-MB-231 breast = details: 10 µM unless noted
# RXF 393 renal = details: 10 µM unless noted
# SF-268 CNS = details: 10 µM unless noted
# SF-295 CNS = details: 10 µM unless noted
# SF-539 CNS = details: 10 µM unless noted
# UACC-257 melanoma = details: 10 µM unless noted
# M14 melanoma = details: 10 µM unless noted
# HCT-15 colon = details: 10 µM
# HT29 colon = details: 10 µM unless noted
# SNB-75 CNS = details: 10 µM unless noted
# SNB-19 CNS = details: 10 µM unless noted
# PC-3 prostate = details: 10 µM unless noted
# SK-MEL-5 melanoma = details: 10 µM unless noted
# UACC-62 melanoma = details: 10 µM unless noted
# LOX IMVI melanoma = details: 10 µM unless noted
# SK-MEL-28 melanoma = details: 10 µM unless noted
# SK-MEL-2 melanoma = details: 10 µM unless noted
# SN12C renal = details: 10 µM unless noted
# UO-31 renal = details: 10 µM unless noted
# TK-10 renal = details: 10 µM unless noted
# ACHN renal = details: 10 µM unless noted
# CAKI-1 renal = details: 10 µM unless noted
# A498 renal = details: 10 µM unless noted
# HL-60(TB) leukemia = details: 10 µM unless noted
# CCRF-CEM leukemia = details: 10 µM unless noted
# MOLT-4 leukemia = details: 10 µM
# SR leukemia = details: 10 µM
# RPMI-8226 leukemia = details: 10 µM unless noted
# OVCAR-5 ovarian = details: 10 µM unless noted
# OVCAR-4 ovarian = details: 10 µM unless noted
# SK-OV-3 ovarian = details: 10 µM unless noted
# IGROV1 ovarian = details: 10 µM
# OVCAR-3 ovarian = details: 10 µM unless noted
# HS 578T breast = details: 10 µM unless noted
# NCI/ADR-RES ovarian = details: 10 µM unless noted
# T-47D breast = details: 10 µM unless noted
# BT-549 breast = details: 10 µM
# MDA-MB-435 melanoma = details: 10 µM unless noted
# SW-620 colon = details: 10 µM unless noted
# MCF7 breast = details: 10 µM unless noted
# HCT-116 colon = details: 10 µM unless noted
# HCC-2998 colon = details: 10 µM unless noted
# KM12 colon = details: 10 µM unless noted
# NCI-H226 lung = details: 10 µM unless noted
smiles,measurement,setting,value
CNC(=O)Oc1ccccc1-c1ccccc1,growth,HOP-62 NSCLC,103% (inactive)
same,growth,NCI-H460 lung,112% (inactive)
same,growth,HOP-92 NSCLC,101% (inactive)
same,growth,NCI-H522 lung,85.9% (inactive)
same,growth,A549/ATCC NSCLC,96.2% (inactive)
same,growth,786-0 renal,95.9% (inactive)
same,growth,DU-145 prostate,106% (inactive)
same,growth,K-562 leukemia,99.6% (inactive)
same,growth,MALME-3M melanoma,102% (inactive)
same,growth,MDA-MB-231 breast,114% (inactive)
same,growth,RXF 393 renal,120% (inactive)
same,growth,SF-268 CNS,100% (inactive)
same,growth,SF-295 CNS,94.5% (inactive)
same,growth,SF-539 CNS,104% (inactive)
same,growth,UACC-257 melanoma,101% (inactive)
same,growth,M14 melanoma,99.7% (inactive)
same,growth,HCT-15 colon,106% (inactive)
same,growth,HT29 colon,101% (inactive)
same,growth,SNB-75 CNS,88.3% (inactive)
same,growth,SNB-19 CNS,97.7% (inactive)
same,growth,PC-3 prostate,97.8% (inactive)
same,growth,SK-MEL-5 melanoma,107% (inactive)
same,growth,UACC-62 melanoma,102% (inactive)
same,growth,LOX IMVI melanoma,104% (inactive)
same,growth,SK-MEL-28 melanoma,109% (inactive)
same,growth,SK-MEL-2 melanoma,76.3% (inactive)
same,growth,SN12C renal,106% (inactive)
same,growth,UO-31 renal,81.8% (inactive)
same,growth,TK-10 renal,90.5% (inactive)
same,growth,ACHN renal,108% (inactive)
same,growth,CAKI-1 renal,95.5% (inactive)
same,growth,A498 renal,93.2% (inactive)
same,growth,HL-60(TB) leukemia,94.8% (inactive)
same,growth,CCRF-CEM leukemia,94.1% (inactive)
same,growth,MOLT-4 leukemia,96% (inactive)
same,growth,SR leukemia,99% (inactive)
same,growth,RPMI-8226 leukemia,99.4% (inactive)
same,growth,OVCAR-5 ovarian,111% (inactive)
same,growth,OVCAR-4 ovarian,110% (inactive)
same,growth,SK-OV-3 ovarian,101% (inactive)
same,growth,IGROV1 ovarian,99.3% (inactive)
same,growth,OVCAR-3 ovarian,105% (inactive)
same,growth,HS 578T breast,107% (inactive)
same,growth,NCI/ADR-RES ovarian,108% (inactive)
same,growth,T-47D breast,105% (inactive)
same,growth,BT-549 breast,103% (inactive)
same,growth,MDA-MB-435 melanoma,99.3% (inactive)
same,growth,SW-620 colon,103% (inactive)
same,growth,MCF7 breast,106% (inactive)
same,growth,HCT-116 colon,99% (inactive)
same,growth,HCC-2998 colon,101% (inactive)
same,growth,KM12 colon,102% (inactive)
C/C(=N\O)c1ccccn1,growth,HL-60(TB) leukemia,112% (inactive)
O=c1[nH]c2ccccc2cc1-c1nnc(Cc2ccccc2)o1,growth,HL-60(TB) leukemia,27.1% (inactive)
Cc1c(C(=O)C(SC(=S)N2CCOCC2)SC(=S)N2CCOCC2)nnn1-c1ccc([N+](=O)[O-])cc1,growth,HL-60(TB) leukemia,91.3% (inactive)
COc1ccc(/C(=C\c2ccc3c(c2)OCO3)C(=O)Nc2nc3ccccc3s2)cc1OC,growth,HL-60(TB) leukemia,92% (inactive)
O=C(O)CN1C(=O)C(Cc2ccccc2)N=C(c2cccc(O)c2)c2ccccc21 (configuration not stated),growth,UACC-62 melanoma,90.1% [30 µM] (inactive)
same,growth,TK-10 renal,96% [30 µM] (inactive)
same,growth,MCF7 breast,79% [30 µM] (inactive)
C=CCN1CCCC1=O,growth,HL-60(TB) leukemia,47.1% (inactive)
CC12CC3OC(=O)C1COC14OC5(C2C1=O)C(O)(CCC1C4CC2OC24CC=CC(=O)C14C)C(=O)OC35C (configuration not stated),growth,UACC-62 melanoma,-79.6% [100 µM] (active) and -94.2% [100 µM] (active)
same,growth,TK-10 renal,4.16% [100 µM] (active) and -100% [100 µM] (active)
same,growth,MCF7 breast,-49.7% [100 µM] (active) and -85% [100 µM] (active)
CN1C(=O)C(C(=O)/C=C/c2ccccc2C(=O)O)C(=O)N(C)C1=O,growth,HL-60(TB) leukemia,97.4% (inactive)
O=C(O)CCC1N=C(c2cccc(O)c2)c2ccccc2NC1=O (configuration not stated),growth,UACC-62 melanoma,88.5% [30 µM] (inactive)
same,growth,TK-10 renal,96.4% [30 µM] (inactive)
same,growth,MCF7 breast,83.2% [30 µM] (inactive)
C/C=C1\CN2CCC34c5ccccc5N(C)C35OCC4(C(=O)OC)C1CC25 (configuration not stated),growth,UACC-62 melanoma,82.9% [100 µM] (inactive) and -86% [100 µM] (active)
same,growth,TK-10 renal,80.6% [100 µM] (inactive) and 13.9% [100 µM] (inactive)
same,growth,MCF7 breast,77% [100 µM] (inactive) and -100% [100 µM] (active)
CN(N)/N=N/c1nc[nH]c1C(N)=O,growth,UACC-62 melanoma,-13.9% [100 µM] (active) and 0.502% [100 µM] (active)
same,growth,TK-10 renal,5.8% [100 µM] (active) and 2.21% [100 µM] (active)
same,growth,MCF7 breast,19% [100 µM] (inactive) and 4.05% [100 µM] (active)
COc1ccc(C2C(N)=NNC2c2cccc(O)c2)cc1 (configuration not stated),growth,HL-60(TB) leukemia,97.9% (inactive)
O=C1C(Cc2ccccc2)N=C(c2cccc(O)c2)c2ccc(Cl)cc2N1CC1CC1 (configuration not stated),growth,UACC-62 melanoma,94.1% [30 µM] (inactive)
same,growth,TK-10 renal,105% [30 µM] (inactive)
same,growth,MCF7 breast,76.3% [30 µM] (inactive)
CC(=O)OC1CCC2(C)C(=CCC3C4CC(CN5CC5)C(=O)C4(C)CCC32)C1 (configuration not stated),growth,NCI-H226 lung,97.7% (inactive)
same,growth,HOP-62 NSCLC,121% (inactive)
same,growth,NCI-H460 lung,88.2% (inactive)
same,growth,NCI-H522 lung,-78.4% (active)
same,growth,A549/ATCC NSCLC,94.1% (inactive)
same,growth,786-0 renal,87.9% (inactive)
same,growth,DU-145 prostate,80.8% (inactive)
same,growth,MALME-3M melanoma,103% (inactive)
same,growth,MDA-MB-231 breast,99.6% (inactive)
same,growth,RXF 393 renal,93.6% (inactive)
same,growth,SF-268 CNS,101% (inactive)
same,growth,SF-295 CNS,95.5% (inactive)
same,growth,SF-539 CNS,98.1% (inactive)
same,growth,UACC-257 melanoma,93.3% (inactive)
same,growth,M14 melanoma,93.4% (inactive)
same,growth,HCT-15 colon,89.7% (inactive)
same,growth,SNB-75 CNS,93.9% (inactive)
same,growth,SNB-19 CNS,98.4% (inactive)
same,growth,PC-3 prostate,88.3% (inactive)
same,growth,SK-MEL-5 melanoma,99.1% (inactive)
same,growth,UACC-62 melanoma,94.4% (inactive)
same,growth,LOX IMVI melanoma,44.1% (inactive)
same,growth,SK-MEL-28 melanoma,97.9% (inactive)
same,growth,SK-MEL-2 melanoma,106% (inactive)
same,growth,SN12C renal,99.6% (inactive)
same,growth,UO-31 renal,34.1% (inactive)
same,growth,TK-10 renal,-12.1% (active)
same,growth,ACHN renal,76.4% (inactive)
same,growth,CAKI-1 renal,88% (inactive)
same,growth,A498 renal,86.7% (inactive)
